Where a name gives a salt, the structure may show the parent alone.
Tests used:
Experiment in all cases: lowest phenotypically active concentration; higher = less potent
Details in all cases: treatment time: 24 h
A549-CANX-COX4 = tested on: A549-CANX-COX4
Method in brief: (§1)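 Two criteria together defined phenotypic activity: deviation and reproducibility. Deviation meant ≥3 of 4 wells beyond the 95th percentile of Euclidean distances in solvent control wells, and reproducibility meant a median replicate Pearson correlation above the 95th percentile of non-replicates. Wells had been treated for 24 h at 0.3, 1, 3 or 9 µM in fifteen gene-edited A549, HepG2 and WPMY1 reporter lines before live imaging.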

A549-TP53BP1-CLTA = tested on: A549-TP53BP1-CLTA
Method in brief: as §1

HepG2-ACTB-RAB5A = tested on: HepG2-ACTB-RAB5A
Method in brief: as §1

HepG2-GM130-SQSTM1 = tested on: HepG2-GM130-SQSTM1
Method in brief: as §1

HepG2-TP53BP1-CLTA = tested on: HepG2-TP53BP1-CLTA
Method in brief: as §1

HepG2-TUBA1B-RELA = tested on: HepG2-TUBA1B-RELA
Method in brief: as §1

WPMY1-CANX-COX4 = tested on: WPMY1-CANX-COX4
Method in brief: as §1

WPMY1-GM130-SQSTM1 = tested on: WPMY1-GM130-SQSTM1
Method in brief: as §1

WPMY1-TP53BP1-CLTA = tested on: WPMY1-TP53BP1-CLTA
Method in brief: as §1

WPMY1-TUBA1B-RELA = tested on: WPMY1-TUBA1B-RELA
Method in brief: as §1

| Structure (SMILES) | lowest phenotypically active concentration (A549-CANX-COX4) | lowest phenotypically active concentration (A549-TP53BP1-CLTA) | lowest phenotypically active concentration (HepG2-ACTB-RAB5A) | lowest phenotypically active concentration (HepG2-GM130-SQSTM1) | lowest phenotypically active concentration (HepG2-TP53BP1-CLTA) | lowest phenotypically active concentration (HepG2-TUBA1B-RELA) | lowest phenotypically active concentration (WPMY1-CANX-COX4) | lowest phenotypically active concentration (WPMY1-GM130-SQSTM1) | lowest phenotypically active concentration (WPMY1-TP53BP1-CLTA) | lowest phenotypically active concentration (WPMY1-TUBA1B-RELA) |
| --- | --- | --- | --- | --- | --- | --- | --- | --- | --- | --- |
| CN1C[C@H](C(=O)N[C@]2(C)O[C@@]3(O)[C@@H]4CCCN4C(=O)[C@H](Cc4ccccc4)N3C2=O)C=C2c3cccc4[nH]cc(c34)C[C@H]21 [ergotamine] | 3 µM | 3 µM | 9 µM | 3 µM | 3 µM | 9 µM | 3 µM | 3 µM | 3 µM | 3 µM |
| CCn1cnc2c(Nc3cccc(Cl)c3)nc(N[C@H]3CCCC[C@H]3N)nc21 | 3 µM | 1 µM | 1 µM | 1 µM | 1 µM | 1 µM | 1 µM | 1 µM | 1 µM | 1 µM |
| COc1cc2c(c(OC)c1OC)-c1ccc(OC)c(=O)cc1[C@@H](NC(C)=O)CC2 [colchicine] | ≤ 0.3 µM | ≤ 0.3 µM | ≤ 0.3 µM | ≤ 0.3 µM | ≤ 0.3 µM | ≤ 0.3 µM | ≤ 0.3 µM | ≤ 0.3 µM | ≤ 0.3 µM | ≤ 0.3 µM |
| CC[C@H]1CN2CCc3cc(OC)c(OC)cc3[C@@H]2C[C@@H]1C[C@H]1NCCc2cc(OC)c(OC)cc21 [emetine] | ≤ 0.3 µM | ≤ 0.3 µM | ≤ 0.3 µM | ≤ 0.3 µM | ≤ 0.3 µM | ≤ 0.3 µM | ≤ 0.3 µM | ≤ 0.3 µM | ≤ 0.3 µM | ≤ 0.3 µM |
| C[C@]12CC[C@H]3[C@@H](CC[C@]4(O)C[C@@H](O)CC[C@]34C=O)[C@@]1(O)CC[C@@H]2C1=CC(=O)OC1 [Strophanthidin] | ≤ 0.3 µM | ≤ 0.3 µM | ≤ 0.3 µM | 1 µM | ≤ 0.3 µM | ≤ 0.3 µM | ≤ 0.3 µM | ≤ 0.3 µM | ≤ 0.3 µM | ≤ 0.3 µM |
| Cc1cc2c(C(C)C)c(O)c(O)c(C=O)c2c(O)c1-c1c(C)cc2c(C(C)C)c(O)c(O)c(C=O)c2c1O [gossypol] | 9 µM | 9 µM | 9 µM | 9 µM | 9 µM | 9 µM | 9 µM | 9 µM | 3 µM | 9 µM |
| COC[C@H]1OC(=O)c2coc3c2[C@@]1(C)C1=C(C3=O)[C@@H]2CCC(=O)[C@@]2(C)C[C@H]1OC(C)=O [wortmannin] | 9 µM | 9 µM |  |  |  |  |  |  |  |  |
| COC(=O)[C@@]1(O)C[C@H]2O[C@]1(C)n1c3ccccc3c3c4c(c5c6ccccc6n2c5c31)C(=O)NC4 | ≤ 0.3 µM | ≤ 0.3 µM | ≤ 0.3 µM | ≤ 0.3 µM | ≤ 0.3 µM | ≤ 0.3 µM | ≤ 0.3 µM | ≤ 0.3 µM | ≤ 0.3 µM | ≤ 0.3 µM |
| C[C@@H]1O[C@@H](O[C@H]2C[C@@H](O)[C@]3(CO)[C@H]4[C@H](O)C[C@]5(C)[C@@H](C6=CC(=O)OC6)CC[C@]5(O)[C@@H]4CC[C@]3(O)C2)[C@H](O)[C@H](O)[C@H]1O [Strophantine octahydrate] | ≤ 0.3 µM | ≤ 0.3 µM | ≤ 0.3 µM | ≤ 0.3 µM | ≤ 0.3 µM | ≤ 0.3 µM | ≤ 0.3 µM | ≤ 0.3 µM | ≤ 0.3 µM | ≤ 0.3 µM |
| CC[C@@H](C(=O)[C@@H](C)[C@@H](O)[C@H](C)[C@@H]1O[C@@H]([C@@H](CC)C(=O)O)CC[C@@H]1C)[C@H]1O[C@]2(C=C[C@@H](O)[C@]3(CC[C@@](C)([C@H]4CC[C@](O)(CC)[C@H](C)O4)O3)O2)[C@H](C)C[C@@H]1C [Salinomycin Sodium] | 1 µM | ≤ 0.3 µM | 1 µM | 1 µM | 1 µM | ≤ 0.3 µM | ≤ 0.3 µM | ≤ 0.3 µM | ≤ 0.3 µM | ≤ 0.3 µM |
| C[C@]12CC[C@H](O)C[C@H]1CC[C@@H]1[C@@H]2C[C@@H](O)[C@]2(C)[C@@H](C3=CC(=O)OC3)CC[C@]12O [Digoxigenin] | 1 µM | ≤ 0.3 µM | 1 µM | 3 µM | 1 µM | 1 µM | 1 µM | 3 µM | 1 µM | 1 µM |
| COC1=CC(C)=C[C@@H](C)[C@@H](O)[C@@H](C)CC(C)=CC=C[C@H](OC)[C@@H]([C@@H](C)[C@@H](O)[C@H](C)[C@@]2(O)C[C@@H](O)[C@H](C)[C@@H](C(C)C)O2)OC1=O [Bafilomycin A1] | 9 µM | 3 µM | 3 µM | 3 µM | 9 µM | 3 µM | 3 µM | 1 µM | 3 µM | 3 µM |
| C=C1[C@@H](C)[C@H]2[C@H](Cc3ccccc3)NC(=O)[C@]23OC(=O)C=C[C@H](O)CCC[C@@H](C)CC=C[C@H]3[C@@H]1O [Cytochalasin B] | 1 µM | 3 µM | 1 µM | 1 µM | 3 µM | 3 µM | 1 µM | 3 µM | 3 µM | 3 µM |
| O=c1[nH]c2ccccc2n1C1CCN(CCCC(c2ccc(F)cc2)c2ccc(F)cc2)CC1 [pimozide] |  |  | 3 µM | 3 µM |  | 3 µM |  |  |  |  |
| O=C(Nc1ccncc1)C(=O)c1cn(Cc2ccc(Cl)cc2)c2ccccc12 [Indibulin] |  | 3 µM | 1 µM | ≤ 0.3 µM | 1 µM | 1 µM | 3 µM | ≤ 0.3 µM | ≤ 0.3 µM | ≤ 0.3 µM |
| Cc1sc2c(c1C)C(c1ccc(Cl)cc1)=N[C@@H](CC(N)=O)c1nnc(C)n1-2 | ≤ 0.3 µM | ≤ 0.3 µM | ≤ 0.3 µM | ≤ 0.3 µM | ≤ 0.3 µM | ≤ 0.3 µM | ≤ 0.3 µM | ≤ 0.3 µM | ≤ 0.3 µM | ≤ 0.3 µM |
| C[C@H](CCC(=O)O)C[C@H](C)C[C@H](C)C(=O)/C=C(\O)[C@H](C)C[C@H](C)C/C=C/[C@@H](C)[C@@H](O)[C@@H](C)[C@@H](O)C[C@@H]1CC[C@@](C)([C@H]2CC[C@@](C)([C@@H](C)O)O2)O1 [Ionomycin free acid] | 9 µM |  |  |  |  | 9 µM | 9 µM | 9 µM | 9 µM |  |
| O=C1NC(=O)c2c1c1c3ccccc3n3c1c1c2c2ccccc2n1C1CCC3O1 |  |  |  |  | 9 µM |  | 9 µM | ≤ 0.3 µM | 9 µM |  |
| C/C=C(/C)C(=O)O[C@H]1C(C)=C2[C@H]([C@@H]1OC(=O)CCCCCCC)[C@@](C)(OC(C)=O)C[C@H](OC(=O)CCC)[C@@]1(O)[C@H]2OC(=O)[C@@]1(C)O [Thapsigargin] | ≤ 0.3 µM | ≤ 0.3 µM | ≤ 0.3 µM | ≤ 0.3 µM | ≤ 0.3 µM | ≤ 0.3 µM | ≤ 0.3 µM | ≤ 0.3 µM | ≤ 0.3 µM | ≤ 0.3 µM |
| C[C@@]1(CO)[C@H](O)CC[C@@]2(C)[C@H]1CC[C@H]1C[C@@H]3C[C@@]12CC[C@]3(O)CO [Aphidicolin] | ≤ 0.3 µM | ≤ 0.3 µM | ≤ 0.3 µM | ≤ 0.3 µM | ≤ 0.3 µM | ≤ 0.3 µM | ≤ 0.3 µM | ≤ 0.3 µM | 1 µM | ≤ 0.3 µM |
| CCN1CCN(C(=O)Cc2ccc(Nc3ncc(F)c(Nc4ccc(C(=O)Nc5ccccc5Cl)cc4)n3)cc2)CC1 | 1 µM | 1 µM | 1 µM | 1 µM | ≤ 0.3 µM | ≤ 0.3 µM |  |  | 1 µM | 1 µM |
| CC[C@H]1CN2CC[C@H]1C[C@@H]2[C@@H](O)c1ccnc2ccc(OC)cc12 [Hydroquinidine HCl] |  |  |  | 9 µM |  |  | 9 µM |  |  | 9 µM |
| C[C@@]12C(=O)OC(=O)[C@]1(C)[C@H]1CC[C@@H]2O1 [Cantharidin] | 3 µM | 3 µM | 3 µM | 9 µM | 9 µM | 3 µM | 9 µM | 3 µM | 3 µM | 3 µM |
| N#CC(C#N)=NNc1ccc(OC(F)(F)F)cc1 | 9 µM | 9 µM | 9 µM | 9 µM | 9 µM | 9 µM | 3 µM | 9 µM | 3 µM | 9 µM |
